Only some compounds are listed: those with a hit (about 3.5% of all), similar ones and a draw of the others.
MITF primary – human MITF inhibition, primary screen; O75030; AlphaScreen MITF homodimerization, bead proximity signal; inhibition, % at 2.6 µM; hit rate 0.91% among 650,000; AID 1259374; in the data active means inhibition above about 50%
GPR151 activ – activates the human receptor GPR151. PathHunter beta-arrestin GPR151 cells, luminescence. activation, % at 11.2 µM. hit rate 1% among 650,000; in the data active means activation above about 4.9%
TEAD-YAP inh – TEAD-YAP interaction inhibition. HEK-TIYL cells, TEAD-Gal4/YAP UAS-luciferase luminescence. inhibition, % at 9.12 µM. hit rate 1.4% among 640,000. AID 1259422; in the data active means inhibition above about 32%
FBW7 activator – human FBW7 E3 ligase activation, primary screen; AlphaScreen FBW7–phospho-cyclin E peptide binding, activator screen; normalized activity (activation), % at 26.1 µM; hit rate 0.13% among 650,000; in the data active means normalized activity above about 1.9%;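 further: purified mutant Fbw7 with reduced substrate affinity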
Target sequence (Q969H0 whole entry, looked up): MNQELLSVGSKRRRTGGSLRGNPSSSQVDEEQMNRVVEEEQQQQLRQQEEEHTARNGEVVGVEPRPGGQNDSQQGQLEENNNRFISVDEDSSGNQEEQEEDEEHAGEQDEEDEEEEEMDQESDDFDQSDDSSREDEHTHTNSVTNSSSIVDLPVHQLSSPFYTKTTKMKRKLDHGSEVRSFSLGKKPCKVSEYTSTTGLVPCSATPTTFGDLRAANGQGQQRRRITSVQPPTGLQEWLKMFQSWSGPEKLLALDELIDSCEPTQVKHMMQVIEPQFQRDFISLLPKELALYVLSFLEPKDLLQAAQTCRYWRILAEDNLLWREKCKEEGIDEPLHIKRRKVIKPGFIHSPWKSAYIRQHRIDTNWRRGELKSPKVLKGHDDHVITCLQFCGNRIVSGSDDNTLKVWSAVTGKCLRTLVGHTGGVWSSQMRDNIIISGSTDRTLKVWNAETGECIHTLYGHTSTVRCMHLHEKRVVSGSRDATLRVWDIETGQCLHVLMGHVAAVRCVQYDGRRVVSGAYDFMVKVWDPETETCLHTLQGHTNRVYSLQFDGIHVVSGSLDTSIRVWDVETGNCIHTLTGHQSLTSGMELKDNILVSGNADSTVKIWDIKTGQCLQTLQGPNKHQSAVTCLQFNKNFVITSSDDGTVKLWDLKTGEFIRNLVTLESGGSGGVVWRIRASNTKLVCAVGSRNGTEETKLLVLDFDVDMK
MITF confirm – human MITF inhibition, confirmation. shares compounds with MITF primary. AlphaScreen MITF homodimerization, biotin/His-MITF beads. inhibition, % at 2.6 µM. hit rate 16% among 4,700. AID 1259372;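 active means inhibition above a cutoff derived from the DMSO control wells, cut at about 28% in these data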;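 further: inhibitors lower the bead chemiluminescence by keeping MITF from dimerizing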
AS interf DR – optically interferes with AlphaScreen signal in dose response | shares compounds with MITF primary | AlphaScreen optical interference counterscreen, cell-free | IC50, µM | hit rate 6% among 480 | AID 1259373; call rule not given here
AS interf ctr – counter-screen: compounds optically interfering with AlphaScreen; shares compounds with MITF primary; LysRS AlphaScreen counterscreen, signal interference, triplicate; inhibition, % at 2.6 µM; hit rate 7.6% among 4,700; AID 1259376;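 active means inhibition above a cutoff derived from the DMSO control wells, cut at about 30% in these data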
Hits are given with their value; i = inactive; nt = not tested or not shown.

SMILES	MITF primary	GPR151 activ	TEAD-YAP inh	FBW7 activator	MITF confirm	AS interf ctr	others
COc1ccc(C(=O)NCC(=O)c2ccc(Br)cc2)cc1	i	i	i	i	nt	nt
Cc1ccc(Nc2nc(N3CCOCC3)c3ccccc3n2)cc1	i	i	i	i	nt	nt
Cc1nc2sccn2c1C(=O)N1CCC1	i	i	i	i	nt	nt
CS(=O)(=O)N1CCN=C1SCc1ccccc1F	52	i	i	i	i	i
Cc1sc(NC(=O)CN(C(=O)c2ccc(Cl)cc2)C2CCCC2)c(C(N)=O)c1C	i	i	i	i	nt	nt
CC(NCc1ccccc1)C1COc2ccccc2O1 (centres undefined)	58	i	i	i	i	i
CCOc1ccc2ccccc2c1C(=O)N1CCN=C1SC	i	i	i	i	nt	nt
CSc1ccc(CN2CCN(CCCc3ccccc3)CC2)cc1	64	i	i	i	i	i
COc1ccc(Cl)cc1NS(=O)(=O)c1ccc(OC)c(OC)c1	i	i	i	i	nt	nt
N#C/C(=C\c1ccccc1)c1nn(CCO)c(N)c1C#N	i	i	i	i	nt	nt
FC(F)(F)c1ccccc1CN1CCN(Cc2ccc3ccccc3c2)CC1	83	i	i	i	i	i
COC(=O)CN1C(=O)S/C(=C/c2ccc([N+](=O)[O-])o2)C1=O	62	i	i	i	47	i	AS interf DR=i
Cc1ccc(-c2nc(-c3cccs3)no2)cc1[N+](=O)[O-]	i	i	i	i	nt	nt
O=C(O)c1cc(S(=O)(=O)Nc2ccc3cn[nH]c3c2)ccc1O	75.8	i	i	i	51.6	i	AS interf DR=i
CCN1CCN(CCOCCOc2ccc(CCC(C)=O)cc2)CC1	66.0	i	i	i	i	i
Cc1ccc2c(c1)NC(=O)C(N1CCOCC1)(C(F)(F)F)O2 (centres undefined)	59.1	i	i	i	i	i
O=C1N=C(N2CCN(c3ccccc3[N+](=O)[O-])CC2)S/C1=C\c1ccccc1	i	i	i	i	nt	nt
CC(C)c1cccc(OCCOCCNC(C)(C)C)c1	67	i	i	i	i	i
CN(C)CCn1c(-c2ccccc2)nc(=S)c2c1CCCC2	i	i	i	i	nt	nt
CCn1c(C)nc2cc(C(=O)NNC(=O)NC3CCCCC3)ccc21	i	i	i	i	nt	nt
CC(NC(=O)CNCc1ccccn1)c1ccccc1 (centres undefined)	74	i	i	i	i	100
O=C(NCCN1CCCCC1)C1CC(=O)N(C2CCCCCCC2)C1 (centres undefined)	i	i	i	i	nt	nt
O=C(Cc1ccccc1)N1CCC(N2CCN(c3ccccc3)CC2)CC1	55.1	i	i	i	i	i
O=C(CC(=O)c1ccco1)Nc1cc(Cl)ccc1Cl	56	i	i	i	i	i
COc1ccc(CN2CCN(Cc3ccc(SC)cc3)CC2)cc1OC	75.5	i	34.9	i	i	i
SMILES	MITF primary	GPR151 activ	TEAD-YAP inh	FBW7 activator	MITF confirm	AS interf ctr	others
CN1CCN(CCCOc2ccccc2C=O)CC1	65	i	i	i	i	i
COc1ccc2c(c1)CC(C(=O)Nc1ccc(-c3cn[nH]c3)c(OCCN(C)C)c1)CO2 (centres undefined)	i	i	i	i	nt	nt
NC1(C(Cl)(Cl)Cl)Oc2ccccc2O1	83.5	i	i	i	113.5	i	AS interf DR=i
COc1ccc(CCNC(=O)c2cn(CCc3ccccc3)nn2)cc1OC	i	i	i	i	nt	nt
CCC(=O)N1CCC[C@@H](Cn2nc(-c3cccs3)ccc2=O)C1	i	i	i	i	nt	nt
Cn1nc(CC(=O)Nc2ccc3c(c2)OCO3)c2ccccc2c1=O	i	i	i	i	nt	nt
Cc1ccc(N=Cc2cccc(O)c2O)cc1F	i	i	i	i	nt	nt
O=C(Nc1cc([N+](=O)[O-])ccc1C(=O)NCc1cccnc1)c1cccs1	i	i	i	i	nt	nt
Cc1ccc(N2C(=O)c3cccc4c(N5CCCCC5)ccc(c34)C2=O)c2cccnc12	i	i	i	i	nt	nt
O=C(c1cn(-c2ccccc2)nc1-c1ccc2c(c1)OCCO2)N1CCOCC1	58	i	i	i	i	i
COc1ccc(NS(=O)(=O)c2ccc(-c3ccc(S(=O)(=O)Nc4ccc(OC)cc4OC)cc3)cc2)c(OC)c1	i	i	i	i	nt	nt
COc1ccc(CNc2ccc3[nH]c(=O)[nH]c3c2)cc1OC	i	i	i	i	nt	nt
C=CCc1cc(C)ccc1OCCOCCn1ccnc1	66.3	i	i	i	i	i
CC(=O)Nc1ccc(C(=O)N2CCN(c3cccc(C)c3C)CC2)cc1	i	i	i	i	nt	nt
Cc1nc(N2CCOCC2)c2ccsc2n1	82.3	i	i	i	i	i
COc1ccc(COCC(O)CNCCCN2CCOCC2)cc1OC (centres undefined)	54	i	i	i	i	i
O=C(O)/C=C\C(=O)Nc1ccc2ccccc2c1	i	i	i	i	nt	nt
C=CCn1c(=O)c2c(nc3n(-c4ccccc4C)c(C)c(C)n23)n(C)c1=O	i	i	i	i	nt	nt
O=C(CN(Cc1ccccc1)S(=O)(=O)c1ccccc1)NC1CCCCC1	i	i	i	i	nt	nt
CCOC(=O)C(=O)Cc1ccc2ccccc2n1	53.5	i	i	i	i	i
Fc1ccc(-c2cc(NC3CC3)nc(-c3ccncc3)n2)cc1	i	i	i	i	nt	nt
COc1cc(OC)c(NS(=O)(=O)c2cc3c(cc2C)N(C)CCO3)cc1Cl	i	i	i	i	nt	nt
O=C(CNCCC1=CCCCC1)Nc1ccccc1N1CCOCC1	77	i	i	i	i	i
Cc1cc(NC(=O)C2CCN(C(=O)c3ccc(-n4cccc4)cc3)CC2)no1	51.3	i	i	i	47.0	i	AS interf DR=i
CN1CCN(C(CNC(=O)c2ccc(-c3ccccc3)cc2)c2ccsc2)CC1 (centres undefined)	55	i	i	i	i	i
SMILES	MITF primary	GPR151 activ	TEAD-YAP inh	FBW7 activator	MITF confirm	AS interf ctr	others
COc1ccc(C(=O)N2CCN(Cc3ccccc3Br)CC2)cc1	58.5	i	i	i	i	i
CCC(C)OC(=O)C1=C(C)NC2=C(C(=O)CC(c3ccccc3)C2)C1c1cc(OC)c(OC)cc1Br (centres undefined)	63	i	i	i	i	i
CN(C)[C@@H]1C(=O)C(C(=O)NCN2CCCC2)=C(O)[C@@]2(O)C(=O)C3=C(O)c4c(O)cccc4[C@@](C)(O)[C@H]3C[C@@H]12	75	i	i	i	81	i	AS interf DR=i
C=CCNC(=O)CN1CCC(Cn2cnc3cc(C)c(C)cc32)CC1	54	i	i	i	i	i
NC(=O)NC(=O)COC(=O)c1c2c(nc3ccccc13)/C(=C\c1ccco1)CCC2	61.2	i	i	i	79.4	i	AS interf DR=i
CCCNc1nc(Nc2ccccc2)c2cnn(C)c2n1	112.3	i	i	i	i	i
COc1cc(/C=C2\C(C)=C([N+](=O)[O-])CS2(=O)=O)ccc1O	87	i	i	i	76	i	AS interf DR=i
CCCCn1c(=O)[nH]c(=O)c2c1nc(-c1ccc([N+](=O)[O-])o1)n2C	79.0	i	i	i	66.5	i	AS interf DR=i
O=C1NC(=S)N/C1=C\c1ccccc1O	i	i	i	i	nt	nt

Screens deposited in PubChem BioAssay by The Scripps Research Institute Molecular Screening Center.
